Results published in PubChem BioAssay (NCI).
About 79,000 compounds went through this panel and 15% of them were active in at least one assay; those are over-represented in the sample as a whole. Active and inactive are the calls of the source. Cut-off read from the data, not from the text of the source: active = growth inhibition above about 70%; inactive = the rest.

Tests used:
[1] = NCI Yeast Anticancer Drug Screen. Data for the rad50 strain (AID 155);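 note: 0% = growth of vehicle-only cultures of the same strain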; settings: S. cerevisiae rad50 strain growth inhibition; at 50.0 µM; hits give high values
Outline: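 Relative growth inhibition (compound vs vehicle) was measured in yeast with a defined repair-gene alteration.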

[2] = NCI Yeast Anticancer Drug Screen. Data for the mec2-1 strain (AID 157); settings: S. cerevisiae mec2-1 strain, at 50.0 µM, hits give high values
Outline: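 Test agents were screened against the mec2-1 yeast strain, with defined DNA repair or cell cycle alteration. Growth was scored as inhibition against vehicle-only controls.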

[3] = NCI Yeast Anticancer Drug Screen. Data for the sgs1 mgt1 strain (AID 161);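 note: 0% = growth of cultures given vehicle only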; settings: S. cerevisiae sgs1 mgt1 strain, at 50.0 µM, hits give high values
Outline: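 Test agents were incubated with a DNA-repair-mutant yeast strain. Growth was then read and compared against vehicle-treated controls.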

[4] = NCI Yeast Anticancer Drug Screen. Data for the cln2 rad14 strain (AID 165);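 note: 0% = growth equal to vehicle treated cultures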; settings: S. cerevisiae cln2 rad14 strain, at 50.0 µM, hits give high values
Outline: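 Growth of compound-exposed yeast (cln2 rad14 genotype) measured and expressed as inhibition relative to vehicle.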

[5] = NCI Yeast Anticancer Drug Screen. Data for the bub3 strain (AID 167); settings: S. cerevisiae bub3 mutant strain, at 50.0 µM, hits give high values
Outline: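 Screening used yeast with an engineered genetic alteration affecting cell cycle control. Compound-exposed cultures were compared with vehicle cultures, and reduced growth was taken as inhibition.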

[6] = NCI Yeast Anticancer Drug Screen. Data for the mlh1 rad18 strain (AID 175); settings: S. cerevisiae mlh1 rad18 strain growth inhibition; at 50.0 µM; hits give high values
Outline: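 In this whole-cell yeast screen, a strain with altered DNA damage repair is challenged with compound, and its growth is measured against matched vehicle-treated controls.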

Measured: growth inhibition

CSc1c(C#N)c(N)nc2c(N=Nc3ccc(Cl)cc3)c(N)nn12
inactive: [1] 8.75% | [2] 3.65% | [3] -9.1% | [4] -4.65% | [5] -6.5% | [6] -58%

CCCCN(CCCC)CCCNC(=O)OCC
inactive: [1] -4.2% | [2] -22.9% | [3] -7% | [4] 14.6% | [5] -26.8% | [6] -6.2%

CC(=O)NC1=N/C(=C\c2ccc(Cl)cc2)C(=O)N1/C=C1\C(=O)Oc2ccccc2C1=O
inactive: [1] 50% | [2] 13.9% | [3] 24.9% | [4] 26% | [5] 49.7% | [6] 41.9%

COc1ccc(CC(=O)NCCc2ccc(OC)c(OC)c2)cc1Br
inactive: [1] 12.2% | [2] -4.85% | [3] -3.8% | [4] 8.35% | [5] 8.8% | [6] 2.6%

O=C1CN(c2cccc(Cl)c2)C(=O)CN1CCN1CC(=O)N(c2cccc(Cl)c2)CC1=O
inactive: [1] -35.2% | [2] -11.7% | [3] -19.6% | [4] -7.8% | [5] -37.5% | [6] -32.2%

CCOC(=O)c1cc2cc(Cc3ccc4[nH]c(C(=O)OCC)cc4c3)ccc2[nH]1
inactive: [1] -12.8% | [2] -21.4% | [3] -26.2% | [4] -26.4% | [5] -32.2% | [6] -43.6%

Nc1nc2c(c(-c3cccc(Cl)c3)n1)COC/C2=C\c1cccc(Cl)c1
inactive: [1] 26.3% | [2] 20.8% | [3] 25.2% | [4] 20.2% | [5] 25.4% | [6] 24%

CC(=O)OC1(C#N)CCCCC1
inactive: [1] 5.7% | [2] -2.3% | [3] -7.05% | [4] 23.1% | [5] 4.8% | [6] 14.4%

O=c1[nH]c2cc3[nH]c4ncccc4c(=O)c3cc2[nH]1
inactive: [1] -3.7% | [2] 0.15% | [3] -22.7% | [4] 8.15% | [5] -1.15% | [6] 21.3%

COC(=O)CCC1=C(C)C2=NC1=CC1=NC(=CC3=NC(=Cc4[nH]c(/c(=C\O)c4C)=C2)C(C=O)=C3C)C(C)=C1CCC(=O)OC
inactive: [1] 28.1% | [2] 16.5% | [3] 32.2% | [4] 26.9% | [5] 9.15% | [6] 11.6%

CN(C)CCSCC(=O)N1c2ccccc2Sc2ccccc21
inactive: [1] -7.7% | [2] -8.5% | [3] -5.8% | [4] -41.2% | [5] 3% | [6] -4.8%

CC(C)c1ccc(/C(O)=C/C(=O)C(=O)/C=C(/O)c2ccc(C(C)C)cc2)cc1
inactive: [1] 31.4% | [2] 2.25% | [3] 1.25% | [4] 9.6% | [5] 2.5% | [6] 10.7%

CN1C(=O)Cc2ccccc21
inactive: [1] 9.9% | [2] -7.25% | [3] -13.3% | [4] 11.5% | [5] 20.8% | [6] -1.05%

OCCN(CO)CCO
inactive: [1] -23.8% | [2] 6.35% | [3] -0.25% | [4] -2.6% | [5] 2.6% | [6] -25.2%

COc1cccc2c1C(=N)c1c(O)c3c(c(O)c1C2=O)C[C@@](O)(C(C)=O)C[C@@H]3OC1CC(N)C(O)C(C)O1 (stereo partly specified)
inactive: [1] 42.5% | [2] -26.1% | [3] -11.7% | [4] 34.2% | [5] -4.35% | [6] 13.9%

CCC(c1ccc(OC)cc1)C1NC(=S)NC1=O (stereo unspecified)
inactive: [1] 4.05% | [2] -30.1% | [3] 3.2% | [4] 6.45% | [5] 9.55% | [6] 11.6%

CCOC(CNCc1ccc(OC)cc1)OCC
inactive: [1] -0.25% | [2] -3.1% | [3] 4% | [4] -2.05% | [5] 22.4% | [6] 7.6%

COc1ccc(CCNC(=O)c2ccc(CSc3ccc(Cl)cc3)o2)cc1OC
inactive: [1] 34.5% | [2] 24.1% | [3] 37.6% | [4] 50.5% | [5] 42.8% | [6] 25.1%

FC(F)(F)c1ccc(Cl)c(N=C=S)c1
inactive: [1] -26.1% | [2] -9.15% | [3] 31.4% | [4] -108% | [5] -21.8% | [6] -4.7%

O=c1c2c3c(sc2nc2n1N=CN(c1ccc(F)cc1)C2)CCCC3
inactive: [1] 4.95% | [2] -1.9% | [3] 2.4% | [4] -8.3% | [5] -1.05% | [6] -5.9%

Cc1ccc(Cl)c(NC(=O)c2ccccc2Cl)c1
inactive: [1] 6.2% | [2] 8.2% | [3] 18.8% | [4] -8% | [5] 12.4% | [6] 30.9%

CC1=CCC(C(C)(C)OCCCO)CC1 (stereo unspecified)
inactive: [1] 15.8% | [2] 14% | [3] -17.6% | [4] 10.7% | [5] 4.4% | [6] 22%

CC(O)C(O)C(=O)NN (stereo unspecified)
inactive: [1] -1% | [2] 0.3% | [3] 11.4% | [4] 4% | [5] -2.9% | [6] -6.95%

COC(=O)C(/C(=N/NC(N)=O)C(=O)Nc1c(C)cccc1C(C)(C)C)c1nc2ccc(Cl)cc2[nH]c1=O (stereo unspecified)
inactive: [1] -3.9% | [2] -15.7% | [3] -7.4% | [4] 3.3% | [5] -11.2% | [6] 0.1%

CC1CCCCC1NC(=O)c1ccccc1 (stereo unspecified)
inactive: [1] -12% | [2] -10.6% | [3] -5.2% | [4] -34.8% | [5] -13.7% | [6] -3.1%

CC(C(=O)O)C(NC(=O)c1ccccc1)C(=O)O (stereo unspecified)
inactive: [1] 11.5% | [2] 5.35% | [3] 0.2% | [4] 16% | [5] 4.4% | [6] 13.4%

C#CC1(c2ccccc2)OCCO1
inactive: [1] 21.9% | [2] 17.4% | [3] 16.3% | [4] 4.55% | [5] -13.2% | [6] 27.4%

Cc1ccc(S(=O)(=O)Nc2nc3ccccc3c(=O)n2C2CCCCC2)cc1
inactive: [1] 27.2% | [2] 11.3% | [3] -43.2% | [4] 2.1% | [5] -19.5% | [6] -3.5%

N#[N+]c1ccc(Nc2ccccc2)cc1
inactive: [1] -8.2% | [2] 9.55% | [3] -20.1% | [4] 12.3% | [5] -10.8% | [6] -4.25%

COC1=C(N)C(=O)c2ccc(-c3ccccn3)nc2C1=O
active: [1] 89.7% | [2] 92.3% | [3] 86.8% | [4] 89.8% | [5] 81.8% | [6] 92.9%

C/C(O)=C(/C=N/C(N)=S)C(N)=O
inactive: [1] -3.05% | [2] 14.2% | [3] 7.1% | [4] 22% | [5] 10.2% | [6] 15.5%

O=Cc1c2cnc(c1O)CSCCCCSC2
inactive: [1] -9.2% | [2] -3.8% | [3] -10.8% | [4] -45.2% | [5] -16.4% | [6] -1.8%

CC(=O)Nc1ccc(S(=O)(=O)N/N=c2/sc3ccccc3n2C)cc1
inactive: [1] -11.3% | [2] -12.4% | [3] 16% | [4] 20.5% | [5] 13.8% | [6] -4%

CN(C)C1=NC(c2ccccc2)(c2ccccc2)C(=O)N1
inactive: [1] -17.4% | [2] -8.15% | [3] -3.15% | [4] -40.5% | [5] -6.35% | [6] -23.4%

COC1=CC(=O)N(C(=O)C2CSC(C(CO)NC(=O)c3csc(/C=N/O)n3)=N2)C1 (stereo unspecified)
inactive: [1] 1.85% | [2] -11.3% | [3] 8.9% | [4] -4.15% | [5] -6.25% | [6] 19.9%

Clc1ccc(Cl)c2c(Br)cncc12
inactive: [1] 37.4% | [2] 10.8% | [3] 12.9% | [4] 7.05% | [5] 17.5% | [6] 22.1%

NC(=O)n1ncc(Cl)c(Cl)c1=O
inactive: [1] -7.25% | [2] -1.5% | [3] 2.1% | [4] 4.3% | [5] -1.8% | [6] 7.35%

COC(=O)CC1CSCC1=O (stereo unspecified)
inactive: [1] 7.5% | [2] 22.1% | [3] 5.95% | [4] -12.5% | [5] 12.6% | [6] 11.2%

CC(/C=C/C(=O)c1sc(C(N)=S)nc1C)=C\c1ccccc1
inactive: [1] 4.55% | [2] -13.1% | [3] -6.8% | [4] 10.8% | [5] -5.8% | [6] 22.2%

O=C1OC(=O)C(Cl)=C1Cl
inactive: [1] 16.6% | [2] -10.5% | [3] 28.8% | [4] 10.7% | [5] 9.4% | [6] 22.3%

COc1c(CCl)cc(-c2sc3ccccc3c(=O)c2CCl)cc1CCl
inactive: [1] -7.25% | [2] -7.3% | [3] 1.1% | [4] 2.85% | [5] -1.8% | [6] 1.85%
